Experimental data: PubChem BioAssay AID1345085 (National Center for Advancing Translational Sciences (NCATS), 2018)
Inconclusive results are not listed. Active and inactive are the calls of the source. The call rests on the fitted dose curve; in most records, active means well fitted cell-killing curve with a large enough effect; inconclusive means small, poorly fitted or top-dose-only effect, or effect the other way; inactive means no such curve, though single readings can be large or run the other way.
Further: nearly all actives have a fitted effect of over 55% in size.
On the % scale 0 is the no-effect control and ±100 the full control effect; potency means the concentration at half of the fitted maximal effect.

These compounds were tested on CAOV3 (assay: Confirmatory qHTS for gynecologic anti-cancer compounds from libraries of approved drugs and bioactive compounds). Settings: gynecologic cancer cell panel viability, ATPlite luminescence, 48 h; series mostly up to 57.6 µM.
Procedure, shortened: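 Viability is measured as ATP-dependent luciferase light using ATPlite, read 15 min after reagent addition at room temperature. Compounds, in DMSO, span 57.5 uM down to 0.977 nM over 11 threefold steps for 48 h.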
In the case of `Nc1ccccc1NC(=O)c1ccc(CNc2nccc(-c3cccnc3)n2)cc1`, the Potency is reported as 2.73 µM (active).
In the case of `COc1cc(F)c(F)c(Nc2ccc(I)cc2F)c1NS(=O)(=O)C1(CC(O)CO)CC1` (centres undefined), the Potency is reported as “inactive”.
For `Cc1cc(Nc2cc(N3CCN(C)CC3)nc(/C=C/c3ccccc3)n2)n[nH]1`, the Potency was 7.69 µM (active).
With `CCN1C[C@H](C)n2c(c(O)c3c(=O)n(Cc4ccc(F)c(Cl)c4)nc(C(=O)NC)c32)C1=O` the Potency was “inactive”.
`COc1cc(-c2nn(C3CCC(N4CCN(C(C)=O)CC4)CC3)c3ncnc(N)c23)ccc1NC(=O)c1cc2ccccc2n1C` (centres undefined) was tested, and the Potency was 30.6 µM (active).
With `Nc1ccc(-c2ccc3ncc4ccc(=O)n(-c5cccc(C(F)(F)F)c5)c4c3c2)cn1` the Potency was 3.43 µM (active).
In the case of `C=CC(=O)Nc1cc2c(Nc3ccc(F)c(Cl)c3)ncnc2cc1OCCCN1CCOCC1`, the Potency is reported as 27.3 µM (active).
In the case of `CC(C)Nc1cc(-c2c[nH]c(C(=O)N[C@H](CO)c3cccc(Cl)c3)c2)c(Cl)cn1`, the Potency is reported as “inactive”.
In the case of `Cc1[nH]c2ccccc2c1CCNCc1ccc(/C=C/C(=O)NO)cc1`, the Potency is reported as 0.685 µM (active).
With `O=c1cc(CN2CCOCC2)occ1OCCCCCSc1ccnc2cc(C(F)(F)F)ccc12` the Potency was “inactive”.
For `Cc1cnc(CNC(=O)c2c(=O)c3ccc(N4CCCN(C)CC4)nc3n3c2sc2ccccc23)cn1`, the activity change, negative = viability loss was 22.5% [at 10.7 µM] (inactive).
`CCC1C(=O)N(C)c2cnc(Nc3ccc(C(=O)NC4CCN(C)CC4)cc3OC)nc2N1C1CCCC1` (centres undefined) was tested, and the Potency was 4.85 µM (active).
In the case of `CN(C)C/C=C/C(=O)Nc1cc2c(Nc3ccc(F)c(Cl)c3)ncnc2cc1OC1CCOC1` (centres undefined), the Potency is reported as 10.9 µM (active).
`CCc1c2c(nc3ccc(O)cc13)-c1cc3c(c(=O)n1C2)COC(=O)[C@]3(O)CC` was tested, and the Potency was 0.0385 µM (active).
With `O=C(NOC[C@H](O)CO)c1ccc(F)c(F)c1Nc1ccc(I)cc1F` the Potency was “inactive”.
`C[C@]12CCC(=O)C=C1[C@@H]1C[C@@H]1[C@H]1[C@@H]3[C@@H]4C[C@@H]4[C@@]4(CCC(=O)O4)[C@@]3(C)CC[C@@H]12` was tested, and the Potency was “inactive”.
With `Cn1cc(-c2ccc3ncc(Cc4ccc5ncccc5c4)n3n2)cn1` the Potency was “inactive”.
With `CC[C@@]1(O)C(=O)OCc2c1cc1n(c2=O)Cc2cc3cc(O)ccc3nc2-1` the Potency was 0.109 µM (active).
`CCCC(=O)O[C@]1(C(=O)CCl)[C@@H](C)C[C@H]2[C@@H]3CCC4=CC(=O)C=C[C@]4(C)[C@@]3(F)C(=O)C[C@@]21C` was tested, and the Potency was “inactive”.
With `O=C(Nc1cccnc1)N1CCC(Cc2cccc(Oc3ccc(C(F)(F)F)cn3)c2)CC1` the Potency was “inactive”.
For `NC(=O)Nc1cc(-c2cccc(F)c2)sc1C(=O)NC1CCCNC1` (centres undefined), the Potency was 1.22 µM (active).
For `CCC1C(=O)N(C)c2cnc(Nc3ccc(C(=O)NC4CCC(N5CCN(CC6CC6)CC5)CC4)cc3OC)nc2N1C(C)C` (centres undefined), the Potency was 2.17 µM (active).
In the case of `CN(C)C1CCN(C(=O)c2ccc(NC(=O)Nc3nc(N4CCOCC4)nc(N4CCOCC4)n3)cc2)CC1`, the Potency is reported as 0.611 µM (active).
With `COc1cc2nccc(Oc3ccc(NC(=O)C4(C(=O)Nc5ccc(F)cc5)CC4)cc3)c2cc1OC` the Potency was 21.7 µM (active).
For `CN(c1nccc(=O)[nH]1)C1CCN(c2nc3ccccc3n2Cc2ccc(F)cc2)CC1`, the Potency was “inactive”.
`O=C1NC(=O)C(c2cnc3ccccn23)=C1c1cn2c3c(cccc13)CN(C(=O)N1CCOCC1)CC2` was tested, and the Potency was “inactive”.
In the case of `C[C@@]1(C(=O)Nc2ccc(F)nc2)CCCN1c1nc(Nc2cc(C3CC3)[nH]n2)c2cccn2n1`, the Potency is reported as 12.2 µM (active).
For `OC[C@H]1O[C@@H](n2cnc3c(=S)nc[nH]c32)[C@H](O)[C@@H]1O`, the Potency was 1.37 µM (active).
`CCOc1ccc(Nc2nc(-c3c(C)nc4ccccn34)cs2)cc1` was tested, and the Potency was “inactive”.
With `CC(=O)Nc1cccc(-n2c(=O)n(C3CC3)c(=O)c3c(Nc4ccc(I)cc4F)n(C)c(=O)c(C)c32)c1` the Potency was “inactive”.
In the case of `COc1cccc2c1C(=O)c1c(O)c3c(c(O)c1C2=O)C[C@@](O)(C(=O)CO)C[C@@H]3O[C@H]1C[C@H](N)[C@H](O)[C@H](C)O1`, the Potency is reported as 2.43 µM (active).
For `COc1ccc2cc3[n+](cc2c1OC)CCc1cc2c(cc1-3)OCO2`, the Potency was “inactive”.
With `CC(C)[C@@H](CS(=O)(=O)C(C)C)N1C(=O)[C@@](C)(CC(=O)O)C[C@H](c2cccc(Cl)c2)[C@H]1c1ccc(Cl)cc1` the Potency was “inactive”.
With `CN1C(=O)C(Cc2c[nH]c3ccccc23)NC1=S` (centres undefined) the Potency was “inactive”.
